# According to the supplement of paper PMC4466140:
# Assays:
# Test in all cases: SPOT peptide array binding signal intensity (averaged, normalized) (arbitrary units (background-subtracted, floor 0; scale differs between SH3 domains)); higher = stronger binding of the SH3 domain to the peptide
# AgAbp1 = molecular target: AgAbp1
# Summary of the method: (§1)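 E. coli BL21(DE3) was used to express GST-fused SH3 domains from four yeast species, which were then purified on glutathione Sepharose. These were incubated at 10 μg/ml in TBS-based blocking buffer overnight at 4°C on cellulose membranes carrying synthetic 15-mer peptides, in which cysteines were replaced by serines. Binding signal is the replicate average of normalized, background-subtracted spot intensity, in arbitrary units that differ between domains.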
# AgBbc1 = molecular target: AgBbc1
# Summary of the method: as §1
# AgBem1-D1 = molecular target: AgBem1-D1
# Summary of the method: as §1
# AgBzz1-D1 = molecular target: AgBzz1-D1
# Summary of the method: as §1
# AgBzz1-D2 = molecular target: AgBzz1-D2
# Summary of the method: as §1
# AgCyk3 = molecular target: AgCyk3
# Summary of the method: as §1
# AgFus1 = molecular target: AgFus1
# Summary of the method: as §1
# AgHof1 = molecular target: AgHof1
# Summary of the method: as §1
# AgHse1 = molecular target: AgHse1
# Summary of the method: as §1
# AgLsb1 = molecular target: AgLsb1
# Summary of the method: as §1
# AgLsb4 = molecular target: AgLsb4
# Summary of the method: as §1
# AgMyo5 = molecular target: AgMyo5
# Summary of the method: as §1
# AgNbp2 = molecular target: AgNbp2
# Summary of the method: as §1
# AgRvs167 = molecular target: AgRvs167
# Summary of the method: as §1
# AgSho1 = molecular target: AgSho1
# Summary of the method: as §1
# AgSla1-D1-D2 = molecular target: AgSla1-D1-D2
# Summary of the method: as §1
# AgSla1-D3 = molecular target: AgSla1-D3
# Summary of the method: as §1
# CaAbp1-D1 = molecular target: CaAbp1-D1
# Summary of the method: as §1
# CaAbp1-D2 = molecular target: CaAbp1-D2
# Summary of the method: as §1
# CaBbc1 = molecular target: CaBbc1
# Summary of the method: as §1
# CaBem1-D1 = molecular target: CaBem1-D1
# Summary of the method: as §1
# CaBzz1-D1 = molecular target: CaBzz1-D1
# Summary of the method: as §1
# CaBzz1-D2 = molecular target: CaBzz1-D2
# Summary of the method: as §1
# CaCyk3 = molecular target: CaCyk3
# Summary of the method: as §1
# CaFus1 = molecular target: CaFus1
# Summary of the method: as §1
# CaHof1 = molecular target: CaHof1
# Summary of the method: as §1
# CaHse1 = molecular target: CaHse1
# Summary of the method: as §1
# CaLsb1 = molecular target: CaLsb1
# Summary of the method: as §1
# CaLsb4 = molecular target: CaLsb4
# Summary of the method: as §1
# CaMyo5 = molecular target: CaMyo5
# Summary of the method: as §1
# CaNbp2 = molecular target: CaNbp2
# Summary of the method: as §1
# CaRvs167 = molecular target: CaRvs167
# Summary of the method: as §1
# CaRvs167-3 = molecular target: CaRvs167-3
# Summary of the method: as §1
# CaSho1 = molecular target: CaSho1
# Summary of the method: as §1
# CaSla1-D1-D2 = molecular target: CaSla1-D1-D2
# Summary of the method: as §1
# CaSla1-D3 = molecular target: CaSla1-D3
# Summary of the method: as §1
# ScAbp1 = molecular target: ScAbp1
# Summary of the method: as §1
binder,measurement,setting,value
LLLLFVPDSPYDPAI,SPOT peptide array binding signal intensity,AgAbp1,1
same,SPOT peptide array binding signal intensity,AgBbc1,0.75
same,SPOT peptide array binding signal intensity,AgBem1-D1,27
same,SPOT peptide array binding signal intensity,AgBzz1-D1,17.5
same,SPOT peptide array binding signal intensity,AgBzz1-D2,20.5
same,SPOT peptide array binding signal intensity,AgCyk3,3
same,SPOT peptide array binding signal intensity,AgFus1,2370
same,SPOT peptide array binding signal intensity,AgHof1,2.25
same,SPOT peptide array binding signal intensity,AgHse1,277
same,SPOT peptide array binding signal intensity,AgLsb1,≤ 0
same,SPOT peptide array binding signal intensity,AgLsb4,636
same,SPOT peptide array binding signal intensity,AgMyo5,1
same,SPOT peptide array binding signal intensity,AgNbp2,63
same,SPOT peptide array binding signal intensity,AgRvs167,1.67
same,SPOT peptide array binding signal intensity,AgSho1,212
same,SPOT peptide array binding signal intensity,AgSla1-D1-D2,≤ 0
same,SPOT peptide array binding signal intensity,AgSla1-D3,0.5
same,SPOT peptide array binding signal intensity,CaAbp1-D1,11
same,SPOT peptide array binding signal intensity,CaAbp1-D2,1
same,SPOT peptide array binding signal intensity,CaBbc1,≤ 0
same,SPOT peptide array binding signal intensity,CaBem1-D1,≤ 0
same,SPOT peptide array binding signal intensity,CaBzz1-D1,43.5
same,SPOT peptide array binding signal intensity,CaBzz1-D2,19.5
same,SPOT peptide array binding signal intensity,CaCyk3,1
same,SPOT peptide array binding signal intensity,CaFus1,5080
same,SPOT peptide array binding signal intensity,CaHof1,66.8
same,SPOT peptide array binding signal intensity,CaHse1,92
same,SPOT peptide array binding signal intensity,CaLsb1,1.5
same,SPOT peptide array binding signal intensity,CaLsb4,≤ 0
same,SPOT peptide array binding signal intensity,CaMyo5,6.25
same,SPOT peptide array binding signal intensity,CaNbp2,264
same,SPOT peptide array binding signal intensity,CaRvs167,15.8
same,SPOT peptide array binding signal intensity,CaRvs167-3,3.5
same,SPOT peptide array binding signal intensity,CaSho1,611
same,SPOT peptide array binding signal intensity,CaSla1-D1-D2,6.5
same,SPOT peptide array binding signal intensity,CaSla1-D3,11.5
same,SPOT peptide array binding signal intensity,ScAbp1,≤ 0
